Assay in all cases: DAPPL (digital affinity profiling via proximity ligation, sequencing); 10 mM Tris-HCl pH 7.5, 50 mM NaCl, 1 mM DTT, 4% glycerol, room temperature, 30 min; GST-TFs on glutathione beads, 16-mer random dsDNA library, 0.1% formaldehyde crosslink after washing; high values mean tight binding
Common to all, as to conditions: protein: recombinant; tags: N-terminal GST; dsDNA, one strand shown

In experiment [1] the target is T1, FLI1 (Homo sapiens, UniProt Q01543 1-452).
T1 sequence: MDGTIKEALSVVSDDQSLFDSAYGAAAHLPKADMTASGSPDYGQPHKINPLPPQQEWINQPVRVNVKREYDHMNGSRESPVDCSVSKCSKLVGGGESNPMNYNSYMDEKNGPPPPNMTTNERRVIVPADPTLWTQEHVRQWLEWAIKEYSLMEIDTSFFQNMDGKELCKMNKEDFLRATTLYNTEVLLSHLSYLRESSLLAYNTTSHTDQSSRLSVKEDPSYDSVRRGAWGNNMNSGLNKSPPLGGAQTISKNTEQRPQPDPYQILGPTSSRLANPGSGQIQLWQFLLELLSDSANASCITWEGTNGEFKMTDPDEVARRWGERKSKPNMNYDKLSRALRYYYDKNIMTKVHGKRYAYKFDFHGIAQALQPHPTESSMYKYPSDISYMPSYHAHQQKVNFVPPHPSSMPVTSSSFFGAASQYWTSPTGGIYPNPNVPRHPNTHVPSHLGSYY
The method in brief: (§1)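 The binding signal reported is, for every hexamer, its read frequency for a factor over its read frequency for the tag-only sample. Reads came from pools of yeast-expressed, GST-fused human transcription factors on glutathione beads, barcoded with DNA and mixed with that sample, which were incubated with 200 nmole of a random double-stranded 16-mer DNA library in Tris/NaCl/DTT/glycerol buffer at room temperature for 30 min. After washing, the pools were crosslinked with 0.1% formaldehyde, proximity-ligated with BsaI/T4 ligase for 1 h at 37 °C, PCR-amplified and sequenced on an Illumina NextSeq500.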

Experiment [2] concerns the target T2, ELK1 (Homo sapiens, UniProt P19419 1-428).
T2 sequence: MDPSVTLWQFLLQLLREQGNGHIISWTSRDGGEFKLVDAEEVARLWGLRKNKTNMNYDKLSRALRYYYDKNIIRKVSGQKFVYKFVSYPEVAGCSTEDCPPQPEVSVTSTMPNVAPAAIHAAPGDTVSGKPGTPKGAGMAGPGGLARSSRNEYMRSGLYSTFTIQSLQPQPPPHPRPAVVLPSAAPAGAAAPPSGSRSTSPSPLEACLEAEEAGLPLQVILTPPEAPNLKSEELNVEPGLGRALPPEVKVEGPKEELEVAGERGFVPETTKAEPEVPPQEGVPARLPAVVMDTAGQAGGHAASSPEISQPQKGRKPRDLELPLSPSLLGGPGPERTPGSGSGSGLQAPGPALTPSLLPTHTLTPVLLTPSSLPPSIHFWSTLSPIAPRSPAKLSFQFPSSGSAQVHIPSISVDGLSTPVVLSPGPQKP
A digest of the protocol:
as §1

In experiment [3] the target is T3, GABPA (Homo sapiens, UniProt Q06546 1-454).
T3 sequence: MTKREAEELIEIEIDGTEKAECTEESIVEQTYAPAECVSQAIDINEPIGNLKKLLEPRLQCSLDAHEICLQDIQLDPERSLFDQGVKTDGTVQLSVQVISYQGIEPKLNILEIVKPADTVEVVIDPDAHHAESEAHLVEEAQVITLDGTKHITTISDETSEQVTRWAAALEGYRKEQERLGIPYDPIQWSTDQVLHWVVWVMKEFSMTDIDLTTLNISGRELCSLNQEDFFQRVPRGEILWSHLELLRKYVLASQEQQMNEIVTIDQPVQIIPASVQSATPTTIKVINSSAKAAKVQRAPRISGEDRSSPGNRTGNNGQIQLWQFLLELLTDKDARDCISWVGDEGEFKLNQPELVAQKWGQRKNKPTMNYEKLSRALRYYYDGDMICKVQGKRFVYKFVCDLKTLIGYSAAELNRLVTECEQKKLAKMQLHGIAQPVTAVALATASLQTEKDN
A digest of the protocol: as §1

Experiment [4] addresses T4, ERG (Homo sapiens, UniProt P11308 1-479).
T4 sequence: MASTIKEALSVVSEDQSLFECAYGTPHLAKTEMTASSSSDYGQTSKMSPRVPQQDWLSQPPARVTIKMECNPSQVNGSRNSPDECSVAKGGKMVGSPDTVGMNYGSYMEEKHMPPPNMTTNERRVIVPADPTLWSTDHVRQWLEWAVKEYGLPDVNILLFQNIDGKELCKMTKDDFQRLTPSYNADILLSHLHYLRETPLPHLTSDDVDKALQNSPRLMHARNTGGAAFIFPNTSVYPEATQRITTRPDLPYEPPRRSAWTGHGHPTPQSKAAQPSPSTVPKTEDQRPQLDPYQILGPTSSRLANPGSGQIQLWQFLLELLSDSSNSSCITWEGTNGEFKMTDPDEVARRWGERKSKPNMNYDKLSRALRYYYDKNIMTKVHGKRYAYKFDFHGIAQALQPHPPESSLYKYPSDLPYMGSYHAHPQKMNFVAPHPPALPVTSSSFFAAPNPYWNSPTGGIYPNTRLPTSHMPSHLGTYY
The method in brief: as §1

The target in experiment [5] is ELF1 (Homo sapiens, UniProt P32519 1-619). A digest of the protocol: as §1
Experiment [6] addresses T5, EHF (Homo sapiens, UniProt Q9NZC4 1-300).
T5 sequence: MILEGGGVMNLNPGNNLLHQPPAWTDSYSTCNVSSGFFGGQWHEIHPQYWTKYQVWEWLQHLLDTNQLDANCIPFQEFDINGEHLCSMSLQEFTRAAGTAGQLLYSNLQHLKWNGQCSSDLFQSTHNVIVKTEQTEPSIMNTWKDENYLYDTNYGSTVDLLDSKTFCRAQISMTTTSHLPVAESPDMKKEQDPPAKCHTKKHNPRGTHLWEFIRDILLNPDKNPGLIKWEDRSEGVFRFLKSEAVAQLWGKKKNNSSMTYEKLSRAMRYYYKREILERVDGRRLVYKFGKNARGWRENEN
The method in brief: as §1

Experiment [7] deals with SPI1 (Homo sapiens, UniProt P17947 1-270). A digest of the protocol: as §1
Experiment [8] concerns the target SPIB (Homo sapiens, UniProt Q01892 1-262). A digest of the protocol:
as §1

Experiment [9] concerns the target T6, ELK3 (Homo sapiens, UniProt P41970 1-407).
T6 sequence: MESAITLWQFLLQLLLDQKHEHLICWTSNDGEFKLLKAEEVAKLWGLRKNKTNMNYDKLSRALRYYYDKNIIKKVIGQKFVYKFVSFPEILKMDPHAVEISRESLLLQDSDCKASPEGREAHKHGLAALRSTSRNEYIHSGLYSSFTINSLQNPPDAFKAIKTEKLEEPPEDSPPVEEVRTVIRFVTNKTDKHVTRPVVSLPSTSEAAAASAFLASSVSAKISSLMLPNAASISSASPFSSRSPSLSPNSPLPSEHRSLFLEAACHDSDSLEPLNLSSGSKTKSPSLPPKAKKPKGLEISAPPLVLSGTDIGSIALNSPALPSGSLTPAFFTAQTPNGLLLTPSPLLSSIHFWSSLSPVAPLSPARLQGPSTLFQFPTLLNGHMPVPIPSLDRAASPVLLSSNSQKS
The method in brief:
as §1

The target of experiment [10] is T7, FEV (Homo sapiens, UniProt Q99581 1-238).
T7 sequence: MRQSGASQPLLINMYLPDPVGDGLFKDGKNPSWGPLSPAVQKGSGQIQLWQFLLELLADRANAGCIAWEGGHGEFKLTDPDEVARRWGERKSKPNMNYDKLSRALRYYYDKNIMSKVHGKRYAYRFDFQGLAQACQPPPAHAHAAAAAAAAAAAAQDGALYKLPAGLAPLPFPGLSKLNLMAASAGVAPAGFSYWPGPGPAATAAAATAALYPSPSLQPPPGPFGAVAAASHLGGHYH
The method in brief:
as §1

Experiment [11] has as its target ETV5 (Homo sapiens, UniProt P41161 1-510). A digest of the protocol: as §1
Experiment [12] addresses T8, SPIC (Homo sapiens, UniProt Q8N5J4 1-248).
T8 sequence: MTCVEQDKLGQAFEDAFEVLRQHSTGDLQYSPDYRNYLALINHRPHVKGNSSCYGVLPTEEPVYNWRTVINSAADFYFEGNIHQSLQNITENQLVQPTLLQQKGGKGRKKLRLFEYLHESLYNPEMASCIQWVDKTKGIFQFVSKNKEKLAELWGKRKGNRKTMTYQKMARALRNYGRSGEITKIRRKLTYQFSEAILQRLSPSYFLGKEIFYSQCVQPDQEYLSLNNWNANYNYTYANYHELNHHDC
The method in brief: as §1

The target in experiment [13] is ELF4 (Homo sapiens, UniProt Q99607 1-663). The method in brief: as §1
The target in experiment [14] is T9, ELK4 (Homo sapiens, UniProt P28324-2 1-405).
T9 sequence: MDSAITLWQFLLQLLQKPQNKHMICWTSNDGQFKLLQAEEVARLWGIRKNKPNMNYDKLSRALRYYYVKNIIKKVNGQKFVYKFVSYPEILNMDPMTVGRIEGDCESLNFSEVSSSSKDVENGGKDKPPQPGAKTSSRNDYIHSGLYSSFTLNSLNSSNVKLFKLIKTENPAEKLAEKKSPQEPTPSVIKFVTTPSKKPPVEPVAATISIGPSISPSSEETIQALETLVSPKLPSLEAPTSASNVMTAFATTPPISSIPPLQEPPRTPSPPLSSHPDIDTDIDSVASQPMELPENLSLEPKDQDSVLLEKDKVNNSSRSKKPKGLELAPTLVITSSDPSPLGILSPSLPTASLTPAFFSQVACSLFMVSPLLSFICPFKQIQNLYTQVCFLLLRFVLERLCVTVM
The method in brief: as §1

Experiment [15] has as its target T10, ETV2 (Homo sapiens, UniProt O00321 1-342).
T10 sequence: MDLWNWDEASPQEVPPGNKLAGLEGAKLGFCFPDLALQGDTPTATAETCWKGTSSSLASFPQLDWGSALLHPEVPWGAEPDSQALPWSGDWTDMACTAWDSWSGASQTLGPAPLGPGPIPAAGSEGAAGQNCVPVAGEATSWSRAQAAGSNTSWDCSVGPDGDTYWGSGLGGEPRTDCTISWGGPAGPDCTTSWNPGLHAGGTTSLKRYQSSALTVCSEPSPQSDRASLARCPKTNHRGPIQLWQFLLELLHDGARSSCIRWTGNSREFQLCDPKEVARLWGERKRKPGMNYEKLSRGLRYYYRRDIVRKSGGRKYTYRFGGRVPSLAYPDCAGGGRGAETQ
The method in brief:
as §1

Experiment [16] deals with T11, ELF3 (Homo sapiens, UniProt P78545 1-371).
T11 sequence: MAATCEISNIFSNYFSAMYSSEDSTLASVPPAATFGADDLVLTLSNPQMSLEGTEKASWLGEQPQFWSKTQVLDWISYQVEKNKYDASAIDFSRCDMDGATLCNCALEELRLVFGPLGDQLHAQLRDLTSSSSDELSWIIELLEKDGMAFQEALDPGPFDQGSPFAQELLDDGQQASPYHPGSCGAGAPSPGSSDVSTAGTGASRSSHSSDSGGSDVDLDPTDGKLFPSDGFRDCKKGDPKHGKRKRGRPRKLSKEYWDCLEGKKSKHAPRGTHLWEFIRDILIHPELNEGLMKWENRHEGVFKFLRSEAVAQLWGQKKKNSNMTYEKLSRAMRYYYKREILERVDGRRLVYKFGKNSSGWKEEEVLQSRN
A digest of the protocol:
as §1

For experiment [17], the target named is ETV1 (Homo sapiens, UniProt P50549 1-477). A digest of the protocol:
as §1

Chain of SPIB (Q01892 whole entry): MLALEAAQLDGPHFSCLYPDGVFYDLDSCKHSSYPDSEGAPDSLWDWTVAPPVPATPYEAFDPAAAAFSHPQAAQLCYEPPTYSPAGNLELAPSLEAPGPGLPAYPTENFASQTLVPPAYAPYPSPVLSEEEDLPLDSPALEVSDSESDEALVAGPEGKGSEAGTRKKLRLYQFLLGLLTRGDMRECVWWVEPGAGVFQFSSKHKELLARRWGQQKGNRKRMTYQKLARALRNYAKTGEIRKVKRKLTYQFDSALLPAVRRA
Chain of ETV5 (P41161 whole entry): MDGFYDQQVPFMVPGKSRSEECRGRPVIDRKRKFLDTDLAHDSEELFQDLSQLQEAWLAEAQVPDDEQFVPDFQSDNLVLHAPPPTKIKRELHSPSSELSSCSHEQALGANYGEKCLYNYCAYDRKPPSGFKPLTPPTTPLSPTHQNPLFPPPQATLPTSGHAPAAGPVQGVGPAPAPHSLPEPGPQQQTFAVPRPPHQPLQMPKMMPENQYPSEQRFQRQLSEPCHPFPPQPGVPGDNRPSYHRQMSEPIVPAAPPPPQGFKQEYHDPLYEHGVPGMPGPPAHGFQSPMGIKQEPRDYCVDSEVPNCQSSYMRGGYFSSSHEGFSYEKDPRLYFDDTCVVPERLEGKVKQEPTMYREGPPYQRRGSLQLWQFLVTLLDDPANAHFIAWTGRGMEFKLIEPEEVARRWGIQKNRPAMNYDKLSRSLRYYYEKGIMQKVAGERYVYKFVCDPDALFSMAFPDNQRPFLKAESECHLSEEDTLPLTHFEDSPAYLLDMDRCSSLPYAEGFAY
Chain of ETV1 (P50549 whole entry): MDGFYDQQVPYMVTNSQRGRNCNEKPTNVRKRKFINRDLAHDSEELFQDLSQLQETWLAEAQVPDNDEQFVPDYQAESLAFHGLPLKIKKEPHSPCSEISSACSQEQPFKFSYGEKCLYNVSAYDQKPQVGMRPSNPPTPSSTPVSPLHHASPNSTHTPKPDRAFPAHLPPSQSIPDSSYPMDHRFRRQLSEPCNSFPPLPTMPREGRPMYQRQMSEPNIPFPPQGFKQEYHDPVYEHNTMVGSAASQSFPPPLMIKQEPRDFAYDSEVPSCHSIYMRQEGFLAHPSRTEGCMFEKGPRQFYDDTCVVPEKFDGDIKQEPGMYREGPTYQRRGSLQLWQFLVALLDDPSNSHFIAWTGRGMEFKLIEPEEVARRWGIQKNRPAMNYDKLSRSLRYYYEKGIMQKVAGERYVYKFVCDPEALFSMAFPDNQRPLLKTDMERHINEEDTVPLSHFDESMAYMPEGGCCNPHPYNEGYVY
Chain of ELF4 (Q99607 whole entry): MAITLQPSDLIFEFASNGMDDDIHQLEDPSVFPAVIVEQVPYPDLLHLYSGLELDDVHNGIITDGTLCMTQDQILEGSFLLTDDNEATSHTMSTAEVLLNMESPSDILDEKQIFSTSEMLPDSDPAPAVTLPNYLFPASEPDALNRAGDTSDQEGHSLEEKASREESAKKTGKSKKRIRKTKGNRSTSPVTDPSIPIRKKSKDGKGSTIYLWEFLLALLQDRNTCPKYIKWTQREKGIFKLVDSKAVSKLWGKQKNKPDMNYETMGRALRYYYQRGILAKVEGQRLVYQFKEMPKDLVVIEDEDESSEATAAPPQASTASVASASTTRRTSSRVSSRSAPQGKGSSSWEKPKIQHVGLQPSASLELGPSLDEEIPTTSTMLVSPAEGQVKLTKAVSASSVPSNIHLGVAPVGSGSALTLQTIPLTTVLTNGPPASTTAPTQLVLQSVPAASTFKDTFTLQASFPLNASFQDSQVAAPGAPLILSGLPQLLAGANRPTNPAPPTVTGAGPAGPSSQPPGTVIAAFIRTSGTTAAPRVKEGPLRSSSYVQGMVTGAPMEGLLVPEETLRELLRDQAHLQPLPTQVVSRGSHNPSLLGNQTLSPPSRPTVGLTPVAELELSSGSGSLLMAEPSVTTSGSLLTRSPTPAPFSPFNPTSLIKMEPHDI
Chain of ELF1 (P32519 whole entry): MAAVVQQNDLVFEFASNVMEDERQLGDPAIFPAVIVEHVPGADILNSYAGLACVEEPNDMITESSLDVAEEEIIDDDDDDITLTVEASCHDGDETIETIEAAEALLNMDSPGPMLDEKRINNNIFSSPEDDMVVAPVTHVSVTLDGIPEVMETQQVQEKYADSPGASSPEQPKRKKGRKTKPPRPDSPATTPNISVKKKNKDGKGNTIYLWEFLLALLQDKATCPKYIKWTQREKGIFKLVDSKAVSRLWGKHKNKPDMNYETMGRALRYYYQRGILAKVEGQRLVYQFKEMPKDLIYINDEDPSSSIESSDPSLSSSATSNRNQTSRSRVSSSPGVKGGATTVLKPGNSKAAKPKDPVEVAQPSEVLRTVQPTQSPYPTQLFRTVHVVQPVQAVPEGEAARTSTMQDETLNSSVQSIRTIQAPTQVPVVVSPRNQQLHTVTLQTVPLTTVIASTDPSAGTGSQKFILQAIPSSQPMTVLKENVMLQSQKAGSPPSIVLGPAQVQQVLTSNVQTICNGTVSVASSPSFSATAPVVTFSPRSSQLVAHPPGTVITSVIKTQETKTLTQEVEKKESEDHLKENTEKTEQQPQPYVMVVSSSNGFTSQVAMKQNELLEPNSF

On to GGAAGT, for which the binding signal is 2.88 fold enrichment (6-mer frequency, TF over GST control) in experiment [1]; 3.29 fold enrichment (6-mer frequency, TF over GST control) in experiment [2]; 2.57 fold enrichment (6-mer frequency, TF over GST control) in [3]; 3.6 fold enrichment (6-mer frequency, TF over GST control) in [4]; 2.87 fold enrichment (6-mer frequency, TF over GST control) in experiment [5]; 3.23 fold enrichment (6-mer frequency, TF over GST control) in [6]. Also, the binding signal is 4.86 fold enrichment (6-mer frequency, TF over GST control) in experiment [7]; 3.19 fold enrichment (6-mer frequency, TF over GST control) in [8]; 3.36 fold enrichment (6-mer frequency, TF over GST control) in experiment [9]; 3.88 fold enrichment (6-mer frequency, TF over GST control) in [10]; 3.34 fold enrichment (6-mer frequency, TF over GST control) in experiment [11]; 3.41 fold enrichment (6-mer frequency, TF over GST control) in [12]. Moreover, the binding signal in [13] is 2.72 fold enrichment (6-mer frequency, TF over GST control); in [14], 2.27 fold enrichment (6-mer frequency, TF over GST control); in experiment [15], 2.85 fold enrichment (6-mer frequency, TF over GST control); in experiment [16] it was 3.25 fold enrichment (6-mer frequency, TF over GST control); in [17], 3.33 fold enrichment (6-mer frequency, TF over GST control).

The record behind these values is paper PMC7862700, “An all-to-all approach to the identification of sequence-specific readers for epigenetic DNA modifications on cytosine”.
